Data taken from the supplement of paper PMC6555819.

Test system: VDR:RXRa (NR concentration 270 nM, RXRa partner concentration 90 nM)
Test: PBM binding z-score (relative to random genomic background probes); higher = stronger binding; sequences stand for … in GC…GCGATTGACAGCGTAGAATGAAGG
Method: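 Protein-binding microarray (Agilent 4x180K custom design, double-stranded 60-nt probes: 5' GC cap, 34-nt variable region, 24-nt constant primer region; full probe sequence given). Purified or IVT nuclear receptor:RXRα heterodimers (3:1 NR:RXRα, mostly 270:90 nM) or homodimers were incubated for 1 h in PBS with 2% milk and no ligand, then detected with Alexa488 antibodies. Fluorescence from o1-orientation probes (~5 replicates averaged) was converted to z-scores against 500 random hg19 background probes. Variable regions are seed direct-repeat (DR0–DR5) sites, all their single-nucleotide variants and half-site ablations.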

Row | Sequence | PBM binding z-score
1 | CCTCGGAGGACAACAGGACGTCAGAGCTGCCAGA | -0.499
2 | TCATATAGGTAAGAGGTGAAAGTCGGTGTGGTAA | 1.33
3 | CCGACAGGGGCAGAAAGGTTACCATACCATCCGG | 1.75
4 | TCTCGGAAGACACGAAGGTCAGAGCTTTCCAGAG | 1.08
5 | TCGAGTAGATTAGGGGCATTCAGAATGGCGTCGA | 0.295
6 | ATCTCTAGGTAAAACTCAGTTCAGTGAAGAACGC | 1.5
7 | CAGACTAGGTCACGAAAGGTCAAAGTCGAATGAC | 6.8
8 | CCTAGGAGGACAGAAGGTCAGAGCTGTCCGCTTT | 1.09
9 | TAACCTAGGTCATGGGCCAGTATACCACGCGAAC | 2.88
10 | ATCGTAAGGTCGACGAGGTGAGTATACACCGTTT | 4.52
11 | GGATCGAGGGCATTCGAGTTGATAGCATGGCGAT | 3.52
12 | CCTAGAAGGCCAATCTGGGTCACTCAAGGCTTGA | 1.39
13 | CCTACTGGGCCAAGGTCATTTATCAGTCAAAGCA | 3.13
14 | CCTCGGAGGACAGAAGGTCAGAGTTGTCCGCTTT | 1.12
15 | TCGAGTATGTTAGTCGGGGCATTCAGCCAACATA | 0.158
16 | TAGCCTAGGTCTTGGGCCAGTATACCACGCGAAC | -0.455
17 | AGAATGAGGTTACCAAAGATCAGGTAAACGCTTG | 1.44
18 | ACTTACCGGTCAACGAGGTTATAGCACGCGTATA | 6.19
19 | TATACAGGGCCAAAGGCCAGAGTACGAATGTCGA | 0.13
20 | CGTCCAAGGTCAGAGAGGTGAGTGAATGCCGAGT | 4.78

Row | Sequence | PBM binding z-score
21 | CATACAGGGTCAGCTAGGCCGGAGTAGGGACGGC | 3.08
22 | CTCGAAAGGTCGTGCTCAGGTGAATATACCAAAC | 3.77
23 | CAAACTAGGTCACAGAGGTCAAAGGCCGTGCGTA | 8.04
24 | CTCGAAAGGTCGTGCTCGGGTGAGTATACCAAAC | 3.43
25 | ATCTCTATGTAAAGATAGTTCAGTGAATGCAAAT | 0.557
26 | ACTAGCCGGCCAAGTTTGGGTCACTCAAACAAAG | 0.6
27 | TGAGTGAGGTTATAAGATCAGGGAACGTTGCAAA | 0.806
28 | CCTAGCAGGCCAATCTGGGTCACTGAAGGCTTGA | 0.552
29 | CCTACTGGGCCATTCAGAGCTCATTGATCATATG | -0.707
30 | CCTATTAGTTGACCATAAGGGAAACCGAAGCTCG | 0.226
31 | GCAGACAGGTGAAGCGCAGGTAACTCAGGGTGGC | -0.67
32 | GCATATAGGTAATACAAGGTGAAAGTACGATTGT | 0.62
33 | GTACCAAGGTGAACAGGTCGTTGATGAGTAGGCG | 1.15
34 | GCTTGTAGATCAATGTTAAGAAAGACTAAGCTAA | -0.368
35 | TCGAGTAGGTTAGTCAGGGCATTCAGCCAACATA | 2.59
36 | AGTCAAAGTTCACTAGGTAACGTCAGATTCAGCT | 3.95
37 | TAGACTAGGTCATGCGGGCCAGTATAGTGTCGGC | 2.46
38 | CGAACTTGGTCAGAACAGGACAGTGAAGGATGAT | -0.145
39 | CCTTACGGGTCACGAGGTTACAGCACGACGAGCG | 5.28
40 | CGTCCAGGGTCAATGCTAGGTCAGTGAAAGCATT | 4.9
